Source: PubChem BioAssay (Tox21)
Where “and” joins values, the source holds several entries; their conditions need not be identical. Equal values may be shown once. Records with an inconclusive call do not appear. A call without a number means that no potency is given here. Some structures have more than one record in an assay (separate samples or runs), and their calls can disagree. Calls of active or inactive are those of the source. Unless noted, calls follow the shape of the dose curve; as a rule, active = well fitted curve in the direction sought with a large enough effect in the repeat runs; inconclusive = weak or mixed curves; inactive = no such curve, though single readings can be large; an effect the other way counts as inactive or inconclusive.

Key:
[1] = qHTS assay to identify small molecule agonists of the peroxisome proliferator-activated receptor delta (PPARd) signaling pathway - cell viability counter screen (AID 743211); also: nearly all actives have a fitted effect of over 55% in size
How it was run: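 Counter screen for cytotoxicity run in parallel with the PPARd reporter screen. Beta-lactamase reporter HEK293H cells exposed to compounds 17 h; ATP-based CellTiter-Glo luminescence quantified viability.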

[2] = biological target: Peroxisome proliferator-activated receptor delta (Homo sapiens) (UniProt Q03181); assay: qHTS assay to identify small molecule agonists of the peroxisome proliferator-activated receptor delta (PPARd) signaling pathway (AID 743212; calls by dose curve)
How it was run: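 GeneBLAzer UAS-bla HEK293H cells carrying a PPARδ construct were exposed to compounds at 37 °C. Beta-lactamase activity was read by FRET fluorescence after 2 h at room temperature with LiveBLAzer B/G substrate.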

[3] = qHTS assay to identify small molecule antagonists of the peroxisome proliferator-activated receptor delta (PPARd) signaling pathway - cell viability counter screen (AID 743213); also: nearly all actives have a fitted effect of over 50% in size
How it was run: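 CellTiter-Glo was added to PPARd-bla HEK293H wells following 17 h compound treatment in the presence of 300 nM L165041. Luminescence was recorded after 30 min at room temperature.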

[4] = biological target: Peroxisome proliferator-activated receptor delta (Homo sapiens) (UniProt Q03181); assay: qHTS assay to identify small molecule antagonists of the peroxisome proliferator-activated receptor delta (PPARd) signaling pathway (AID 743215; active = well fitted inhibition curve with a large enough effect in the signal ratio in the repeat runs, not every such curve was filed as active; the % refers to the signal ratio;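 also: cells stimulated with agonist L165041 at 300 nM final during compound exposure; series mostly up to about 62 µM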)
How it was run: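 With L165041 present at 300 nM final, compounds were incubated 17 h at 37 C on PPARd UAS-bla HEK293H cells. A FRET-based beta-lactamase substrate was then applied for 2 h at room temperature and fluorescence intensity recorded.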

[5] = qHTS assay to identify small molecule agonists of the farnesoid-X-receptor (FXR) signaling pathway - cell viability counter screen (AID 743218); also: nearly all actives have a fitted effect of over 45% in size
How it was run: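 After 16 h at 37 C with test compounds, FXR-bla HEK 293T cells were given LiveBLAzer B/G substrate for 2 h at RT and then CellTiter-Glo; luminescence was taken after 30 min.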

[6] = qHTS assay to identify small molecule antagonists of the farnesoid-X-receptor (FXR) signaling pathway - cell viability counter screen (AID 743221; active = well fitted cell-killing curve with a large enough effect in the repeat runs, not every such curve was filed as active; also: nearly all actives have a fitted effect of over 50% in size; also: potency is read from the fitted curve at half-maximal effect)
How it was run: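 Multiplexed counter screen: viability of FXR-bla HEK 293T cells under agonist stimulation by chenodeoxycholic acid (50 uM, final) and test compound for 16 h at 37 C, measured by CellTiter-Glo luminescence in the reporter wells.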

[7] = biological target: Vitamin D3 receptor (Homo sapiens) (UniProt P11473); assay: qHTS assay to identify small molecule agonists of the vitamin D receptor (VDR) signaling pathway (AID 743222; calls by dose curve)
How it was run: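 VDR-bla cells were seeded, left 4 h, treated with compounds in DMSO for 16 h, incubated 2 h at RT with B/G FRET substrate, and read for fluorescence.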

[8] = biological target: Vitamin D3 receptor (Homo sapiens) (UniProt P11473); assay: qHTS assay to identify small molecule antagonists of the vitamin D receptor (VDR) signaling pathway (AID 743223; active = well fitted inhibition curve with a large enough effect in the signal ratio in the repeat runs, not every such curve was filed as active; the % refers to the signal ratio)
How it was run: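 Cells carrying a VDR-driven beta-lactamase reporter (VDR-bla) were co-treated with compound and 3 nM final 1alpha,25-dihydroxyvitamin D3 for 16 h at 37C; reporter activity was measured as FRET substrate fluorescence after 2 h at room temperature.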

[9] = biological target: Bile acid receptor (Homo sapiens) (UniProt Q96RI1); assay: qHTS assay to identify small molecule antagonists of the farnesoid-X-receptor (FXR) signaling pathway (AID 743217; active = well fitted inhibition curve with a large enough effect in the signal ratio in the repeat runs, not every such curve was filed as active; the % refers to the signal ratio)
How it was run: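 In this cell-based antagonist screen, inhibition of CDCA-driven (50 uM final) UAS-beta-lactamase expression in HEK 293T cells was measured by FRET fluorescence following 16 h compound exposure at 37 °C.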

[10] = biological target: Bile acid receptor (Homo sapiens) (UniProt Q96RI1); assay: qHTS assay to identify small molecule agonists of the farnesoid-X-receptor (FXR) signaling pathway (AID 743220; active = well fitted activation curve with a large enough effect in the signal ratio in the repeat runs, not every such curve was filed as active; the % refers to the signal ratio)
How it was run: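 Beta-lactamase reporter under UAS control in GeneBLAzer FXR HEK 293T cells (5000/well) measured with LiveBLAzer FRET substrate after 2 h at room temperature. Compound exposure lasted 16 h at 37C.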

Peroxisome proliferator-activated receptor delta (Homo sapiens), sequence (Q03181 whole entry, looked up): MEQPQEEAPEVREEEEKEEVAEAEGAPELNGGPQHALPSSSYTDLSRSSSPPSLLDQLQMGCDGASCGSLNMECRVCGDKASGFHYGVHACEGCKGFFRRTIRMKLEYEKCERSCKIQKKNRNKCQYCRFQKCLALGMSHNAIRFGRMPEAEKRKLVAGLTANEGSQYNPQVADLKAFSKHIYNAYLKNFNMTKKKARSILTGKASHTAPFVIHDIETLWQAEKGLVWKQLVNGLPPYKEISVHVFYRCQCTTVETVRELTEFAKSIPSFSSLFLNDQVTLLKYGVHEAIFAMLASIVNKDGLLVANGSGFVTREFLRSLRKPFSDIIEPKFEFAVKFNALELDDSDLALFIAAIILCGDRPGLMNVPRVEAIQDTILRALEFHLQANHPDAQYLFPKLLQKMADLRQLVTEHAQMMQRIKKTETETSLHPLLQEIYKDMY
Vitamin D3 receptor (Homo sapiens), sequence (P11473 whole entry, looked up): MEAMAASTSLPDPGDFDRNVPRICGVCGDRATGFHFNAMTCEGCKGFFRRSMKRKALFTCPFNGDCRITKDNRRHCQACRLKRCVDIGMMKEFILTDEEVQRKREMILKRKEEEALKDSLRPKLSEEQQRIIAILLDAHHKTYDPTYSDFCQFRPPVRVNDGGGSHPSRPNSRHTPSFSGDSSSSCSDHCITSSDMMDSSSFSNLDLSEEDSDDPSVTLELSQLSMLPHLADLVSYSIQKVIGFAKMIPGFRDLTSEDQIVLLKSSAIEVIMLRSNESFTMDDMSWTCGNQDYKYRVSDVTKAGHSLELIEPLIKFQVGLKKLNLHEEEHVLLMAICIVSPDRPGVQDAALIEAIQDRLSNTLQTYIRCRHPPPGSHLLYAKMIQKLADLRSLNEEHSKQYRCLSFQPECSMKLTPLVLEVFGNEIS
Bile acid receptor (Homo sapiens), sequence (Q96RI1 whole entry, looked up): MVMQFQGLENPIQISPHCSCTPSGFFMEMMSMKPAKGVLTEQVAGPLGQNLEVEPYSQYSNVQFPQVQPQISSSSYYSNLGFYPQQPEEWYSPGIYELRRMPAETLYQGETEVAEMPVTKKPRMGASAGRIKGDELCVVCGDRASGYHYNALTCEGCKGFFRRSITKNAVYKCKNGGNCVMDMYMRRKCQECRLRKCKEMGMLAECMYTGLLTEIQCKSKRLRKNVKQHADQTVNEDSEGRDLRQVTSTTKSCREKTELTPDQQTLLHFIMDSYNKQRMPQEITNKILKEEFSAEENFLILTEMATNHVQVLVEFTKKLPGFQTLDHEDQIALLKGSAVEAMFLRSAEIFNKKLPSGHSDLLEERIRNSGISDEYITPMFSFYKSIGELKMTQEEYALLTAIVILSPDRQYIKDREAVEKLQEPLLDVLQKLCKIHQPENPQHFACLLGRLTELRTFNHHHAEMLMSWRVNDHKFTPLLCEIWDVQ

Structure (SMILES) | outcome [1] | outcome [2] | outcome [3] | Potency [4] | Potency [5] | Potency [6] | outcome [7] | outcome [8] | outcome [9] | outcome [10] | viability change, negative = cytotoxic [3] | activity change, negative = inhibition [8]
CCCCC(CC)COC(=O)C(C#N)=C(c1ccccc1)c1ccccc1 (centres undefined) | inactive | inactive | inactive | inactive | inactive | inactive | inactive | inactive | – | – | – | –
CCCCC(CC)CO (centres undefined) | inactive | inactive | inactive | inactive | inactive | inactive | inactive | inactive | inactive | inactive | – | –
CSCCC=O | inactive | inactive | inactive | inactive | inactive | inactive | inactive | inactive | inactive | inactive | – | –
O=C(O)c1ccccc1C(c1ccc(O)cc1)c1ccc(O)cc1 | inactive | inactive | inactive | inactive | inactive | inactive | – | – | – | – | – | –
COc1ccc(Cl)cc1C(=O)NCCc1ccc(S(=O)(=O)NC(=O)NC2CCCCC2)cc1 | inactive | inactive | inactive | inactive | inactive | inactive | – | – | inactive | inactive | – | –
O=C(OCCOCCOC(=O)c1ccccc1)c1ccccc1 | inactive | inactive | inactive | inactive | inactive | inactive | inactive | inactive | inactive | inactive | – | –
COc1cc(Cc2cnc(N)nc2N)cc(OC)c1OC | inactive | inactive | inactive | inactive | inactive | inactive | inactive | inactive | – | – | – | –
CCCCCCCCCC | inactive | inactive | inactive | inactive | inactive | inactive | inactive | inactive | inactive | inactive | – | –
CCCCCC1=CCCC1=O | inactive | inactive | inactive | inactive | inactive | inactive | inactive | inactive | inactive | inactive | – | –
Cc1ccc2oc(=O)ccc2c1 | inactive | inactive | inactive | inactive | – | inactive | inactive | inactive | inactive | inactive | – | –
C[C@H]1C[C@@H]2[C@H]([C@@H](O)C[C@@]3(C)[C@H]2CC[C@]3(O)C(=O)CO)[C@@]2(C)C=CC(=O)C=C12 | inactive | inactive | inactive | inactive | inactive | inactive | – | – | – | – | – | –
O=C(CC(C(=O)OC1CCCCC1)S(=O)(=O)O)OC1CCCCC1 (centres undefined) | inactive | inactive | inactive | inactive | inactive | inactive | – | – | inactive | inactive | – | –
O=S(=O)(O)c1ccc2ccccc2c1 | inactive | inactive | inactive | inactive | – | inactive and 34.8 µM (active) | inactive | inactive | inactive | inactive | – | –
CC1CCC(C(C)C)C(O)C1 (centres undefined) | inactive | inactive | inactive | inactive | inactive | inactive | inactive | inactive | inactive | inactive | – | –
CC(O)COCC(C)O (centres undefined) | inactive | inactive | inactive | inactive | inactive | inactive | inactive | inactive | inactive | inactive | – | –
Nc1cc([N+](=O)[O-])ccc1O | inactive | inactive | inactive | inactive | inactive | inactive | inactive | inactive | – | – | – | –
O=C(O)CC(C(=O)O)C(CC(=O)O)C(=O)O (centres undefined) | inactive | inactive | inactive | inactive | inactive | inactive | inactive | inactive | inactive | inactive | – | –
CC(c1cc2ccccc2s1)N(O)C(N)=O (centres undefined) | inactive | inactive | inactive | inactive | inactive | inactive | inactive | inactive | – | – | – | –
O=C(Oc1ccccc1)c1ccccc1 | inactive | inactive | inactive | inactive | inactive | inactive | – | – | inactive | inactive | – | –
CCCCN(CCCC)CCCC | inactive | inactive | inactive | inactive | inactive | inactive | inactive | inactive | inactive | inactive | – | –
COc1ccc(NC(C)=O)cc1N | inactive | inactive | inactive | inactive | inactive | inactive | – | – | – | – | – | –
C#CCN(C)Cc1ccccc1 | inactive | inactive | inactive | inactive | inactive | inactive | – | – | – | – | – | –
CCN(CC)CCCC(C)Nc1ccnc2cc(Cl)ccc12 (centres undefined) | inactive | inactive | – | inactive | inactive | inactive | inactive | – | – | – | -17.6% [at 6.26 µM] (inactive) | 1.54% [at 6.95 µM] (inactive)
CC(=O)OCC(=O)[C@@]12N=C(C)O[C@@H]1C[C@H]1[C@@H]3CCC4=CC(=O)C=C[C@]4(C)[C@H]3[C@@H](O)C[C@@]12C | inactive | inactive | inactive | inactive | inactive | inactive | inactive | inactive | – | – | – | –
O=C(O)c1ccc(C(=O)O)cc1 | inactive | inactive | inactive | inactive | inactive | inactive | inactive | inactive | – | – | – | –

Structure (SMILES) | outcome [1] | outcome [2] | outcome [3] | Potency [4] | Potency [5] | Potency [6] | outcome [7] | outcome [8] | outcome [9] | outcome [10] | viability change, negative = cytotoxic [3] | activity change, negative = inhibition [8]
O=C(O)c1cc(=O)c2c(OCC(O)COc3cccc4oc(C(=O)O)cc(=O)c34)cccc2o1 | inactive | inactive | inactive | inactive | inactive | inactive | – | – | – | – | – | –
O=C(O)[C@H](O)[C@@H](O)[C@H](O)[C@H](O)CO | inactive | inactive | inactive | inactive | inactive | inactive | inactive | inactive | – | – | – | –
C#C[C@]1(O)CC[C@H]2[C@@H]3CCC4=CC(=O)CC[C@@H]4[C@H]3CC[C@@]21C | inactive | inactive | inactive | inactive | inactive | inactive | – | – | – | – | – | –
OC[C@H]1O[C@@](CO)(O[C@H]2O[C@H](CO)[C@@H](O)[C@H](O)[C@H]2O)[C@@H](O)[C@@H]1O | inactive | inactive | inactive | inactive | inactive | inactive | – | – | inactive | inactive | – | –
CCCCCCCCCCCCCCCO | inactive | inactive | inactive | inactive | inactive | inactive | inactive | inactive | inactive | inactive | – | –
CCCC(C)=O | inactive | inactive | inactive | inactive | inactive | inactive | – | – | inactive | inactive | – | –
C[C@H]1C[C@H]2[C@@H]3CCC4=CC(=O)C=C[C@]4(C)[C@@]3(F)[C@@H](O)C[C@]2(C)[C@@]1(O)C(=O)CO | inactive | inactive | inactive | inactive | inactive | inactive | – | – | – | – | – | –
C[Si](O[Si](C)(C)C)O[Si](C)(C)C | inactive | inactive | inactive | inactive | inactive | inactive | inactive | inactive | inactive | inactive | – | –
c1ccc2c(c1)ccc1ccccc12 | inactive | inactive | inactive | inactive | inactive | inactive | inactive | inactive | inactive | inactive | – | –
O=c1[nH]nnc2ccccc12 | inactive | inactive | inactive | inactive | – | inactive | inactive | inactive | inactive | inactive | – | –
O=C(O)CCCC[C@@H]1SC[C@@H]2NC(=O)N[C@@H]21 | inactive | inactive | inactive | inactive | inactive | inactive | inactive | inactive | – | – | – | –
Cc1cc(C)c(C)cc1C | inactive | inactive | inactive | inactive | – | inactive | inactive | – | inactive | inactive | – | –
CCCCCCCC(=O)OC | inactive | inactive | inactive | inactive | inactive | inactive | inactive | inactive | – | – | – | –
C/C=C1/CC2C=CC1C2 (centres undefined) | inactive | inactive | inactive | – | – | inactive | inactive | inactive | – | – | – | –
CC(=O)c1ccccc1 | inactive | inactive | inactive | inactive | – | inactive | – | – | – | – | – | –
C=C(C)C(=O)O[C@H]1C[C@@H]2CC[C@@]1(C)C2(C)C | inactive | inactive | – | inactive | inactive | inactive | inactive | inactive | – | – | – | –
CC(C)(N)CO | inactive | inactive | – | inactive | – | inactive | inactive | inactive | inactive | inactive | – | –
O=C(O)c1cc(C(=O)O)cc(S(=O)(=O)O)c1 | inactive | inactive | – | inactive | inactive | inactive | inactive | inactive | inactive | inactive | – | –
OCC(CO)(CBr)CBr | inactive | inactive | – | inactive | inactive | inactive | – | – | inactive | inactive | – | –
O=C(O)CCCCCCCCCCC(=O)O | inactive | inactive | – | inactive | – | inactive | inactive | inactive | inactive | inactive | – | –
CCCCCCCCCCCCS | inactive | inactive | – | inactive | inactive | inactive | inactive | inactive | – | – | – | –
Cc1ccc(S(N)(=O)=O)cc1 | inactive | inactive | inactive | – | – | inactive | inactive | inactive | – | inactive | – | –
N[C@@H](Cc1cc(I)c(Oc2cc(I)c(O)c(I)c2)c(I)c1)C(=O)O | inactive | inactive | inactive | inactive | – | inactive | inactive | inactive | – | – | – | –
CC(=O)Nc1ccccc1 | inactive | inactive | – | inactive | – | inactive | inactive | – | inactive | inactive | – | –
CN(C)CCOCCN(C)C | inactive | inactive | – | inactive | inactive | inactive | inactive | inactive | inactive | inactive | – | –
